This is a sample that favours compounds with a hit; in the whole collection about 17% have one here.
HT1080NT lethal: qHTS for induction of synthetic lethality in tumor cells producing 2HG: qHTS for the HT-1080-NT fibrosarcoma cell line. HT-1080-NT fibrosarcoma viability, CellTiter-Glo ATP luminescence, 48 h. Potency, µM (highest dose often 46.1 µM), inactives show at the top dose activity, negative = less viability, usual class: cytotoxic. hit rate 1.6% among 360,000. AID 686970, 2013;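 further: NT is the 2HG producing partner of a matched IDH1 knockdown line; 0% = DMSO-treated cells and -100% = media-only wells without cells; nearly all actives have a fitted effect of over 55% in size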
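Viability by CellTiter-Glo luminescence after 48 h compound exposure at 37C of HT-1080-NT cells (750/well, RPMI, 5% FBS). % activity scaled between DMSO wells and medium-only wells, then curve-fitted and categorized by curve class.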
TDP1 cell CPT: qHTS for Inhibitors of human tyrosyl-DNA phosphodiesterase 1 (TDP1): qHTS in cells in presence of CPT. AID 686979, 2013. hit rate 12% among 420,000. Potency, µM (highest dose often 46.2 µM), for inactives: at the highest dose activity change, negative = growth inhibition, actives largely listed as inhibitors. chicken DT40 Tdp1-/-;hTDP1 cells + 20 nM CPT, ATP luminescence, 48 h; further: on the % scale 0 is the no-effect control and ±100 the full control effect; nearly all actives have a fitted effect of over 55% in size
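Chicken DT40 Tdp1-/- cells stably complemented with human TDP1 were seeded at 400 cells/well in medium containing 20 nM camptothecin, exposed to pin-transferred compounds, and grown at 37 °C for at least 48 hr. Viability was read as ATP luminescence.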
HepG2 tox: qHTS for Inhibitors of TGF-b: Cytotox Counterscreen; HepG2 CAGA-GFP viability, ATP luminescence, 18 h; Potency, µM (top dose mostly 46.1 µM), for the others: at the top dose activity change, negative = cytotoxicity, most hits filed as cytotoxic; hit rate 0.76% among 410,000; AID 588856, 2011
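CellTiter-Glo luminescence gave cytotoxicity after 18 hours at 37 degrees C. The cells were HepG2 CAGA-GFP in 1% FBS DMEM, stimulated with 500 pg/mL TGF-beta after compound addition. %Activity was normalised to no-cell wells (complete cell-killing) and DMSO (no toxicity), and curves were fitted and classified.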
TDP1 cell noCPT: qHTS for Inhibitors of human tyrosyl-DNA phosphodiesterase 1 (TDP1): qHTS in cells in absence of CPT; DT40 Tdp1-/- hTDP1 cells, no CPT, ATP luminescence, 48 h; Potency, µM (titrated, usually from 46.2 µM), without a hit: at the highest dose activity change, negative = growth inhibition, actives largely listed as inhibitors; hit rate 15% among 420,000; AID 686978, 2013; further: on the % scale 0 is the no-effect control and ±100 the full control effect; nearly all actives have a fitted effect of over 55% in size
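Compound effects on proliferation are scored in DT40 Tdp1-/-;hTDP1 cells in the absence of CPT. ATP levels (CellTiter-Glo luminescence) are recorded after a ≥48 hr, 37 °C incubation.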
HT1080 IDH1KD tx: qHTS for induction of synthetic lethality in tumor cells producing 2HG: qHTS for the HT-1080-IDH1KD cell line. HT-1080 IDH1 knockdown viability, ATP luminescence, 48 h. Potency, µM (doses to about 46.1 µM), without a hit: at the highest dose activity, negative = toxicity, most hits filed as cytotoxic. hit rate 2% among 360,000;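 further: 0% = DMSO wells and -100% = cell-free medium wells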
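After a 2 h attachment period, IDH1KD HT-1080 cells took pin-transferred compound for 48 h at 37 °C; ATP-based luminescence after 10 min room-temperature reagent incubation reported viability.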
TGFb inhibitor: qHTS for Inhibitors of TGF-b; HepG2 CAGA-GFP TGF-b/SMAD3 reporter, GFP fluorescence, 18 h; TGF-beta stimulated, 500 pg/mL final; Potency, µM (doses to about 46.1 µM), inactives show top-dose activity, negative = inhibition, hits mostly inhibitors; hit rate 1.2% among 410,000; AID 588855, 2011; further: on the % scale 0 is the no-effect control and ±100 the full control effect; nearly all actives have a fitted effect of over 65% in size
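Cell-based qHTS in HEPG2 carrying a CAGA-GFP Smad reporter; compounds added before 500 pg/mL final TGF-beta, 18 h incubation at 37 degrees C, GFP fluorescence quantified per cell by imaging cytometry.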
* marks the source's active call; other numbers are inactive results; ? = inconclusive; · = not tested or not shown; ! = repeats disagree. The call rests on the fitted dose curve; in most records, active means well fitted curve in the direction sought with a large enough effect; inconclusive means small, poorly fitted or top-dose-only effect, or another doubt; inactive means no such curve, though single readings can be large; an effect the other way counts as inactive or inconclusive. Potency means the concentration at half of the fitted maximal effect.

SMILES	HT1080NT lethal	TDP1 cell CPT	HepG2 tox	TDP1 cell noCPT	HT1080 IDH1KD tx	TGFb inhibitor
O=C(C1CCN(c2ncnc3c2sc2cccc(F)c23)CC1)N1CCOCC1	-14%	12µM*	-59%	29µM*	-16%	?
Cc1ccc(C(=O)CSc2nc(C)cc(C)c2C(=O)Nc2cccc(C)c2)cc1	·	21µM*	-10%	?	·	0%
Cc1c(C(=O)O)sc2[nH]c(=O)n(Cc3ccccc3)c(=O)c12	4%	1%	10%	0%	1%	8%
O=c1c(-c2cc(F)cc(F)c2)nc2cnc(N3CCOCC3)nc2n1CCc1ccccc1	·	-1%	·	16%	·	·
CN(C)CC(C)(C)CNS(=O)(=O)c1ccc(Cl)c(Cl)c1	-23%	-24%	0%	2.3µM*!	16µM*!	-9%
COc1ccc(Nc2c3c(nc4ccccc24)CCC3)cc1Cl	·	12µM*	-48%	18µM*	·	?
O=c1cc(C(Cl)(Cl)Cl)oc2c1ccc1ccccc12	16µM*	0.15µM*	-50%	0.52µM*	12µM*	-27%
Cc1ccc(NC(=O)CSc2nnc(-c3ccc([N+](=O)[O-])cc3)o2)c(C)c1	·	-20%	-1%	-20%	·	1%
CC(=O)N(C)c1ccc(NC(=O)Cc2cccc3ccccc23)cc1	5%	11%	-7%	-24%	6%	17%
Cc1sc2c(c1C)c(=O)n(-c1ccccc1)c(=O)n2CC(=O)c1ccc(Cl)cc1	·	?	7%	16µM*	·	12%
OCC(O)[C@@H](O[C@H]1O[C@H](CO)[C@@H](O)[C@H](O)[C@H]1O)[C@H](O)[C@@H](O)CO (some centres not stated)	-1%	-16%	3%	10%	-8%	-3%
COc1cc(CNC23CC4CC(CC(C4)C2)C3)ccc1OCc1ccccc1	-15%	29µM*	-25%	21µM*	-5%	19%
CC(C)(C)c1cc2nc(NCc3cccc(Cl)c3)ccn2n1	?	18µM*	-40%	16µM*	-24%	-23%
O=C(CSc1ncnc2nc[nH]c12)c1ccc2ccccc2c1	23µM*	?	-32%	12µM*	?	-3%
O=C(O)c1ccc2c(c1)C(=O)N(c1cccc3ccccc13)C2=O	?	-2%	2%	?	12%	0%
CCCCOc1ccc(CNC(=O)c2cnc3sc(N4CCCCCC4)nn3c2=O)cc1	·	-13%	0%	-20%	·	-32%
COc1ccc(CNC(=O)c2cc(-c3cccc(Cl)c3)on2)cc1	·	?	-34%	-29%	·	-25%
COc1cccc(C2C=C(c3ccccc3)Nc3c(C(=O)Nc4ccccc4)cnn32)c1OC (configuration not stated)	·	16µM*	-14%	15µM*	·	0%
CCOC(=O)c1c(C)[nH]c(C)c1S(=O)(=O)N1CCC(C(=O)NCc2ccc(OC)cc2)CC1	·	-6%	-23%	-11%	·	3%
Cc1ccc(S(=O)(=O)N(C)C)cc1NC(=O)COC(=O)c1ccc(Cl)cc1	0%	-7%	-1%	-8%	0%	7%
CC1CN(c2ccc([N+](=O)[O-])c(NCCOc3ccccc3)c2)CC(C)N1 (configuration not stated)	16µM*	?	-58%	?	21µM*	?
O=C(C1=C[C@H](C2CCCCC2)C[C@H](OCc2ccc(CO)cc2)O1)N1CCN(Cc2ccccc2)CC1	?	18µM*	-5%	18µM*	?	?
Cc1cccc(COc2ccc(/C=C3/C(=O)N(C)C(=S)N3C)cc2)c1	6%	?	-26%	?	10%	12%
Cc1ccc(Sc2ncccc2[N+](=O)[O-])cc1	4%	24%	-2%	-4%	6%	0%
COc1ccccc1NS(=O)(=O)c1ccc(C)c(C(=O)N2CCN(c3ccc(O)cc3)CC2)c1	9%	15µM*	1%	13µM*	-3%	?
SMILES	HT1080NT lethal	TDP1 cell CPT	HepG2 tox	TDP1 cell noCPT	HT1080 IDH1KD tx	TGFb inhibitor
CCCNC(=O)C1(CC2CC(c3ccccc3)=NO2)CCN(C(=O)c2ccccc2)CC1 (configuration not stated)	-1%	6%	-3%	5%	5%	-3%
O=C(Nc1cccc(F)c1)c1ccc(-c2ccccc2Cl)o1	4%	?	-44%	16µM*	0%	?
CCCNC(=O)c1c(NC(=O)c2ccccc2F)sc2c1CCCCC2	·	3%	0%	-4%	·	2%
Cc1cccc(C)c1NC(=O)C(CCc1ccccc1)n1c(=O)c(-c2cc3ccccc3[nH]2)nc2ccccc21 (configuration not stated)	?	7.3µM*	·	6.5µM*	?	·
Cc1ccc(Cn2cc(S(=O)(=O)c3cccc(C)c3)c(=O)c3cc(F)c(N4CCOCC4)cc32)cc1	·	?	6%	-27%	·	-33%
Cc1nc(NC(=O)c2ccccc2)sc1-c1csc(Nc2ccc(C(=O)O)cc2)n1	-18%	21µM*	-38%	12µM*	6%	-15%
Cn1nc(C(=O)N2CCN(S(=O)(=O)/C=C/c3ccccc3)CC2)c2ccccc2c1=O	4%	14%	2%	?	1%	-2%
COc1ccccc1C1CC(=O)NC(C)=C1C(=O)OCC(C)C (configuration not stated)	-11%	12µM*	-1%	13µM*	-14%	21%
O=C1[C@H](Cc2ccccc2)NCCCC[C@@H](c2ccco2)N1Cc1ccccc1	-10%	?	-21%	13µM*!	-14%	25%
